In ChEMBL document CHEMBL4513216, “Probing the Open Global Health Chemical Diversity Library for Multistage-Active Starting Points for Next-Generation Antimalarials” (ACS Infect Dis, 2020):
Hit rate of the full screen: of about 68,000 compounds, about 2,700 (4%) showed an effect of 50% or more. The full list was thinned out, with strong results kept by preference.

system: Plasmodium berghei; test: Screen against P. berghei liver stage (PbLuc), transformed with Luciferase, at 2uM; format: functional, HepG2; details: tested at 2 uM

Row | Structure (SMILES) | INHIBITION [%]
1 | CC(CNC(=O)CCCn1cncn1)N1CCc2ccccc2C1 (centres undefined) | -48.63
2 | Cc1nc(C)c(CC(=O)N2C[C@@H](C(=O)O)[C@H](c3ccccc3C)C2)s1 | -57.67
3 | CNC(=O)N1CC[C@@H]2CN(Cc3cccc(OC)c3)S(=O)(=O)[C@@H]2CC1 | -72.58
4 | CC(C)(C)c1ncc(C(=O)NCCSc2ccccn2)c(O)n1 | 68.02
5 | Cc1cc(C(=O)N2CCOC[C@H](Oc3cnccn3)C2)c(C(F)(F)F)o1 | 52.91
6 | O=C(C1CCC1)N1C[C@@H]2CN(c3ccccc3)C(=O)[C@@H]2C1 | 49.07
7 | CN(C)c1cc2c(nn1)CCN(C(=O)c1cc3c(s1)CCCC3)C2 | 28.39
8 | CC(C)(C)c1coc([C@@H]2COCCN2Cc2ccccc2)n1 | 18.4
9 | CCn1nc(C)cc1C(=O)N1CC[C@H](OC)[C@H]2CN(CC3CC3)C[C@H]21 | 24.51
10 | COc1ncc(-c2nccn2CCN(C)C)cn1 | -37.29
11 | O=C(c1cccs1)N1CCCn2c(nc(CN3CCCC3)cc2=O)C1 | 13.38
12 | O=C1Nc2ccccc2CNC12CCN(CC1CCCC1)CC2 | -7.08
13 | OC1(c2ccc(F)cc2)CCN(Cc2ccccc2N2CCCC2)CC1 | 58.02
14 | O=C(NCCCn1nc2ccccn2c1=O)Nc1ccc(F)cc1F | 4.96
15 | Cc1cccc(CN2C(=O)CCC23CCN(Cc2cccn2C)CC3)n1 | 17.39
16 | CCc1nc(CC(=O)N2CCCCC2Cn2cccn2)cs1 (centres undefined) | 21.12
17 | CCS(=O)(=O)N(C)c1ccc(C(=O)N2CCCC(C)C2)cc1 (centres undefined) | 62.77
18 | COc1ccccc1N1CCN(Cc2nc(C)c(C)o2)CC1 | -63.57
19 | O=C(C1CCCO1)N1CCC(n2cc(-c3ccc(F)cc3)nn2)CC1 (centres undefined) | 31.51
20 | Cc1cc(C)c2nc(CN3CCC(CN)C3)cc(O)c2c1 (centres undefined) | 25.06
21 | CC(C)c1cccc(N2CCCC3(CCC(=O)N(C4CC4)C3)C2)n1 (centres undefined) | -90.99
22 | O=c1ccc2c(n1CCN1CCCC1)CCN(Cc1ccoc1)CC2 | -1.79
23 | O=C(CCC1CCCC1)NCCn1nc(C2CCNC2)c2cccnc21 (centres undefined) | 34.24
24 | CNC(=O)[C@@H]1COC[C@H]2CN(C(=O)c3ccc(OC)cc3)C[C@H]21 | 51.36
25 | COc1ccc2c(c1)C1(CCN(Cc3nccs3)CC1)N(C)CC2 | 13.75
26 | CSCCN(C)Cc1ccc(F)cc1C#N | -63.41

Row | Structure (SMILES) | INHIBITION [%]
27 | CCCn1cc(-c2cc(-c3ccoc3)c(C#N)c(N)n2)c(C)n1 | 61.28
28 | COC(=O)C(C)NC(=O)CSCc1nc(O)c2cc(C(C)C)sc2n1 (centres undefined) | 52.08
29 | CCc1nc(CN2CCCN(C(=O)c3cccn3C)CC2)cs1 | -18.39
30 | Cn1cc(CN2CCO[C@H]3CN(Cc4ccsc4)C[C@H]32)cn1 | 1.88
31 | CCc1nnc2n1CCN(C(=O)c1cc3ccccc3[nH]1)C2 | -3.06
32 | Cc1cc(C)n(CCCC(=O)N2CCc3ncc(Cl)cc3C2)n1 | 51.99
33 | CCCn1cnc2c1CN(S(=O)(=O)Cc1ccccc1)[C@H](C(=O)OC)C2 | 60.6
34 | CS(=O)(=O)CCN1CCSCC1c1ccc(Cl)cc1 (centres undefined) | 5.28
35 | CC(=O)N(Cc1noc(C)n1)C1CCN(CC(=O)N(C)C2CC2)C1 (centres undefined) | -3.97
36 | CC(C)OCc1ncn2c1CN(Cc1cccs1)CCC2 | 16.22
37 | COc1cccc(N2CC3(CCN(c4ccncn4)C3)CC2=O)c1 (centres undefined) | 13.38
38 | CCN(CCSc1ccccc1)C(=O)c1cn(C2CCC(N)CC2)nn1 (centres undefined) | 50.61
39 | COCCN1CCO[C@H]2CN(C(=O)c3cccs3)C[C@H]21 | 13.26
40 | CC(CC(=O)Nc1ncn(CC(=O)NCc2ccccc2)n1)C1CC1 (centres undefined) | -1.21
41 | Cn1ccnc1CN1CCC2(CC1)CCN(Cc1ccoc1)C2 | -78.53
42 | c1cc2occc2c(N2CCCC(c3nncn3C3CC3)C2)n1 (centres undefined) | 12.62
43 | C[C@H]1CN(C(=O)c2cccc(F)c2Cl)CCN1S(C)(=O)=O | -33.29
44 | Cc1c(Cl)cccc1S(=O)(=O)N1CCC2(CC1)OCCS2 | -21.09
45 | Cc1csc(C2CCCN(C(=O)c3cccc4c3OCO4)C2)n1 (centres undefined) | 57.11
46 | CC(=O)Nc1ccc(CN2CCCC(c3cc4ncccc4[nH]3)C2)cc1 (centres undefined) | 50.68
47 | Cc1ncsc1CNC(=O)N1CCN(Cc2ccccc2)C[C@H]1C | 37.41
48 | CC(C)N1CCCn2c(nc(CNC(=O)c3nccn3C)cc2=O)C1 | -25.29
49 | CC(CNC(=O)c1cnccn1)Oc1cccc(Br)c1 (centres undefined) | 30.75
50 | CCc1nnc2n1CCN(C(=O)c1ccc3[nH]cnc3c1)C2 | -17.45
51 | CO[C@@H]1CCN(Cc2ccoc2)C[C@@H]1Cc1ccccc1 | 28.46
52 | Cc1cncc(NCc2ccccc2N2CCOCC2)c1 | 11.88

Row | Structure (SMILES) | INHIBITION [%]
53 | O=C(N1CCCC1)N1CCc2c(CNc3ncccn3)cncc2C1 | 34.98
54 | O=C(c1ccc2[nH]c(=O)[nH]c2c1)N1CCC(Nc2cccnn2)CC1 | 53.45
55 | CN(C)C(=O)C1OC2(CCN(C(=O)c3ccoc3)CC2)c2ccccc21 (centres undefined) | 25.43
56 | c1ccc(COc2ccccc2CNC2CCc3ncnn3C2)cc1 (centres undefined) | 11.95
57 | CCCn1nccc1NC(=O)CN1CCn2c(nnc2C2CC2)C1 | 9.36
58 | CCCc1noc(CCC(=O)Nc2cc(C(F)(F)F)c[nH]c2=O)n1 | 43.44
59 | O=c1c2ccc(C(F)(F)F)cc2ncn1CCCN1CCCCC1CO (centres undefined) | -13.49
60 | Fc1ccc(CN2CCCC(c3nccnc3-n3ccnc3)C2)cc1 (centres undefined) | 50.74
61 | CCc1sc(-c2nnc(CNC(C)Cn3cc(C)cn3)o2)cc1C (centres undefined) | -11.19
62 | CS(=O)(=O)N1CCC(NC(=O)COc2ccc(Cl)c(Cl)c2)CC1 | -34.45
63 | CC(C)NS(=O)(=O)c1cc(C(=O)O)cc(-c2ccccc2F)c1 | 38.83
64 | O=C(c1ccncc1F)N1CCc2onc(COc3cccnc3)c2C1 | 54.89
65 | COCCNc1nc(C)nc2c1CCN(CC1CCC(N)CC1)CC2 (centres undefined) | 57.67
66 | CC(=O)Nc1nc(COc2nc(C)no2)cs1 | -4.89
67 | Cc1cn2c(n1)C(CNCc1ccc(C)s1)CCC2 (centres undefined) | -35.26
68 | Cc1ccc(OCC2CCCN(C(=O)Cn3ccccc3=O)C2)cc1 (centres undefined) | 45.14
69 | COc1cccc(-c2n[nH]cc2C(=O)NC(C)c2nc(C(C)C)no2)c1 (centres undefined) | 33.9
70 | CC(C)c1nc(CN(C)C2CCN(Cc3nnc(C4CC4)o3)C2)no1 (centres undefined) | 37.9
71 | COCc1nc(C(=O)N2CCCC(n3ccnc3C(C)C)C2)cs1 (centres undefined) | 52.52
72 | CC(C)c1nn(C)c(N(C)C)c1CNCc1cccc(CN(C)C)c1 | -36.7
73 | CN(Cc1ccc(C#N)cc1)CC1CCS(=O)(=O)C1 (centres undefined) | 54.78
74 | Cc1nc2c(c(NCCc3nccs3)n1)CCN(CC1CC1)CC2 | -28.09
75 | Cc1nc(CNCC2CNc3ccnn3C2)cs1 (centres undefined) | 0.05
76 | COc1nc2c(cc1C(=O)N1CC[C@H](CO)[C@@H](O)C1)CCC2 | 49.02
77 | O=C(CCc1cccs1)Nc1ccnn1C1CCS(=O)(=O)C1 (centres undefined) | -28.15
78 | CCc1cc(N(C)Cc2[nH]nc3c2CCC3)nc(N2CCOCC2)n1 | 33.9

Row | Structure (SMILES) | INHIBITION [%]
79 | Cc1cccc2c1ccn2CCC(=O)Nc1c2c(nn1C)CSC2 | 13.65
80 | O=C(C1CC1)N1CCN2C[C@H](c3ccccc3)[C@@H](CO)[C@H]2C1 | 7.41
81 | N[C@@H]1CC[C@H](C(=O)NCCc2nc(-c3ccccc3)cs2)C1 | 60.18
82 | CN(C)CC(=O)N1CCC2(CC1)COCCN(Cc1ccncc1)C2 | 32.66
83 | O=C([C@H]1COC[C@H]2CN(C3CCOCC3)C[C@H]21)N1CCCCO1 | -3.25
84 | Cc1nn(C)c(N2CCOCC2)c1CNC(C)c1ccco1 (centres undefined) | -39.37
85 | CCC(=O)N1CCC(Oc2ccc(C(=O)NCCN(C)C)cc2Cl)CC1 | 51.96
86 | COc1ccc(OC)c(CNC(=O)N2CCC(n3cncn3)CC2)c1 | 3.06
87 | COc1ccc2c(C)c(C(=O)NC3CCOCC3)oc2c1 | -8.3
88 | CCN(CC)C(=O)c1ccn(COc2ccc(F)cc2)n1 | 17.7
89 | O=C(c1ccoc1)N1CCC2(CC1)COC(COc1ccccn1)C2 (centres undefined) | 24.51
90 | O=S(=O)(c1c(Cl)nc2sccn12)N1CCC2(CCNCC2)C1 | 27.17
91 | Cc1nc(CCCNC(=O)C2CC(=O)N(C3CC3)C2)sc1C (centres undefined) | -52.42
92 | CC(Cn1cncn1)NCc1nncn1C1CCCCC1 (centres undefined) | -28.93
93 | Cn1cc(CNc2ccc(F)c(N3CCCS3(=O)=O)c2)cn1 | 30.06
94 | Cc1nccn1C1CCCN(C(=O)c2ccc3c(c2)COC3)C1 (centres undefined) | 23.92
95 | CC(C)C(=O)NCc1cc(Br)ccc1F | -64.91
96 | O=C(c1ccc(F)c(Br)c1)N1CCCN2CCCC2C1 (centres undefined) | -4.48
97 | O=C(NCC1CCOC1)c1csc(-c2ccc(Cl)cc2)n1 (centres undefined) | 5.09
98 | O=C(c1ccc(Cl)cc1)N1CCC(N2CCCNC2=O)CC1 | 27.54
99 | CC(CNC(=O)c1ccncc1F)Oc1ccc(F)cc1 (centres undefined) | 23.79
100 | O=C(c1sccc1C1CC1)N1CCN(c2nccs2)CC1 | -15.54
101 | CCOC(=O)c1sc2ccsc2c1CNC(=O)CCOC | 27.47
102 | Cc1ccc(C)c(CC(=O)NC2CCC(N3C(=O)CCC3=O)CC2)c1 (centres undefined) | -37.65
103 | CCCS(=O)(=O)N1CCN(c2cc(-n3cnc(C)c3C)nc(C)n2)CC1 | 35.54
104 | Cn1ccc(C(=O)N2CCCC2c2cc[nH]n2)n1 (centres undefined) | 16.43
